Bioassay records from PubChem BioAssay.
PGC1a acetyl inh – PGC1a acetylation modulation, inhibitor mode; 350,000 compounds, 0.17% hits; inhibition, % at 15.6 µM; U2OS PGC1a acetylation, AlphaScreen anti-acetyl-lysine; with virally co-expressed GCN5 acetyltransferase;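 active = every replicate shows inhibition of at least 40%; inconclusive = mean inhibition at least 40% but some replicate below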;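 also: 0% = neutral control wells and 100% = positive control wells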
Env fusion inh – blocks HIV Env-driven cell-cell fusion | HeLa-JRFL Env/CEM21 cell fusion, luciferase | inhibition, % at 12.3 µM | 360,000 compounds, 1.1% hits;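 active = mean replicate inhibition score of at least 50 and every replicate individually at or above 50; inconclusive = only one of the two criteria met; inactive = mean below 50 and not all replicates reaching 50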;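 also: 0% = plate neutral controls and 100% = maraviroc near 300 nM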
EWS-Fli block – inhibitors of EWS/Fli oncoprotein transcriptional activity | A673 NR0B1-luciferase reporter, viability-normalised | AID 651661 | inhibition, % at 12.6 µM | 350,000 compounds, 0.67% hits;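 active = mean inhibition of at least 50% after viability correction, with every replicate also passing that limit; inconclusive = mean reaches 50% but only one of two replicates passes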;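 also: firefly luciferase signal divided by Alamar Blue viability fluorescence both relative to DMSO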
CFTR F508del cor – CFTR F508del correction in bronchial cells; CFBE cells, YFP halide quenching; stimulated with forskolin plus potentiator P3; % fluorescence drop versus neutral controls; 350,000 compounds, 0.36% hits; activity (quench increase), % at 7.58 µM;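 active = mean added fluorescence quench of at least 8% versus neutral control, with both replicates also reaching 8%; inconclusive = only one of the mean or replicate conditions met; inactive = mean below 8% and not both replicates reaching 8%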;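 also: cells transiently co-express mutant CFTR-F508del with the halide-sensitive YFP; corrector assay measuring rescue of mutant channel to the surface after 24 h compound exposure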
INS-1E GSIS act – primary screen for activators of insulin secretion dependent on glucose, INS-1E cells, GLuc reporter luminescence; INS-1E GLuc reporter insulin secretion, 2-3 h; activation, % at 16.6 µM; 370,000 compounds, 0.61% hits; AID 743287;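 active = lowest replicate activation of at least 40%, so every replicate reaches that level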;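 also: 0% = median of neutral control wells and 100% = median of IBMX positive control wells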
PAX8 inh HTS – inhibitors of PAX8 transcriptional activity in RMG-I cells. RMG-I TPO-luciferase reporter, SteadyGlo, 24 h. inhibition, % at 12.6 µM. 360,000 compounds, 1.2% hits;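 active = mean replicate inhibition at least 60% with every replicate also reaching 60%; inconclusive = only one of the two criteria is met; inactive = mean below 60% and not all replicates reaching 60%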;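 also: luciferase light reporting Pax8 driven TPO promoter activity; plate controls were median of neutral control wells for no effect and mitoxantrone controls for full effect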
* = called active by the depositor; [ ] = remark or other dose. Most compounds without a hit are left out; they make up all but 2.7% or so of the library.

`Cc1c(CNCCc2ccc(Cl)cc2)c(C(=O)O)c(C)n1Cc1ccccc1` gave PGC1a acetyl inh 10, Env fusion inh 14, EWS-Fli block -9, CFTR F508del cor 0, INS-1E GSIS act 4 and PAX8 inh HTS -6.
COc1ccccc1-c1nnc(SCC(=O)Nc2c(Cl)cccc2Cl)o1 was read as PGC1a acetyl inh -5, Env fusion inh -27 and PAX8 inh HTS 13.
For Cc1ccc(S(=O)(=O)N(C)C[C@@H]2Oc3ccc(NC(=O)CCCCCC(=O)Nc4ccccc4N)cc3CC(=O)N([C@H](C)CO)C[C@@H]2C)cc1 the results were PGC1a acetyl inh 9, Env fusion inh 72*[16.7 µM], EWS-Fli block 45, CFTR F508del cor 1, INS-1E GSIS act 11 and PAX8 inh HTS 4.
For CCCCCCCOC(=O)c1nc(Cl)c(Cl)c(N)c1Cl the results were PGC1a acetyl inh -10, EWS-Fli block -9, CFTR F508del cor -1, INS-1E GSIS act 416* and PAX8 inh HTS -19.
O=C(C[C@@H]1C=C[C@H](NS(=O)(=O)c2ccc(F)cc2)[C@@H](CO)O1)N1CCN(c2ccccc2)CC1 was read as PGC1a acetyl inh 1, Env fusion inh 7[16.7 µM], EWS-Fli block 9, CFTR F508del cor -3, INS-1E GSIS act 4 and PAX8 inh HTS -9.
`Cc1nc2scc(C)n2c(=O)c1S(=O)(=O)Nc1ccc(N2CCOCC2)c(Cl)c1` gave Env fusion inh 8, CFTR F508del cor 0, INS-1E GSIS act -8 and PAX8 inh HTS 1.
For Cc1cccc(NC(=O)c2cnc3ccccn3c2=O)c1 the results were Env fusion inh -27, EWS-Fli block 58*, CFTR F508del cor -2 and PAX8 inh HTS -224.
For Cc1ccccc1-c1ccccc1[C@H]1[C@@H](C#N)N(C(=O)c2ccccc2)[C@@H]1CO the results were PGC1a acetyl inh -31, EWS-Fli block 2 and CFTR F508del cor -3.
For CC(=O)Nc1sc2c(c1-c1nc3ccccc3s1)CN(C(C)C)CC2 the results were PGC1a acetyl inh 52*, Env fusion inh inconclusive, EWS-Fli block 54*, CFTR F508del cor 24*, INS-1E GSIS act -52 and PAX8 inh HTS 26.
COC(=O)c1ccc(NC(=O)c2ccc(CN3CCOCC3)cc2)cc1 was read as PGC1a acetyl inh 20, Env fusion inh 84* and INS-1E GSIS act 22.
For OCCCn1c(CCNc2nc(-c3ccc(F)cc3)cs2)nc2cc(C(F)(F)F)ccc21 the results were PGC1a acetyl inh -5, Env fusion inh 72*, EWS-Fli block 8, CFTR F508del cor -2, INS-1E GSIS act -31 and PAX8 inh HTS 20.
COc1ccc(NC(=S)/N=C(\N)Nc2nc(C)c3ccc(C)cc3n2)cc1 was read as PGC1a acetyl inh -3, Env fusion inh -11, EWS-Fli block 12, CFTR F508del cor -3, INS-1E GSIS act -2 and PAX8 inh HTS 18.
Screening CO[C@H]1CN(C)C(=O)c2cc(NC(C)=O)ccc2OC[C@@H](C)N(Cc2cc(F)ccc2F)C[C@H]1C returned PGC1a acetyl inh -1, Env fusion inh -17[16.7 µM], EWS-Fli block -3, CFTR F508del cor 4, INS-1E GSIS act -13 and PAX8 inh HTS 19.
For CCN(C(=O)CSc1nnc(C)n1-c1ccc(C)cc1)c1c(N)n(Cc2ccccc2)c(=O)[nH]c1=O the results were Env fusion inh 6, EWS-Fli block -1, CFTR F508del cor 20*, INS-1E GSIS act -23 and PAX8 inh HTS -20.
For CCCN1C[C@H](C)[C@H](OC)CN(C)C(=O)c2ccc(NC(=O)Nc3c(C)noc3C)cc2OC[C@@H]1C the results were PGC1a acetyl inh -4, Env fusion inh 16[16.7 µM], EWS-Fli block 6, CFTR F508del cor 2 and INS-1E GSIS act 11.
Screening C[C@H](CO)N1C[C@H](C)[C@@H](CN(C)C(=O)Nc2ccccc2F)Oc2cc(-c3ccccc3)ccc2S1(=O)=O returned PGC1a acetyl inh 10, Env fusion inh -12[16.7 µM], EWS-Fli block 28, CFTR F508del cor 0 and INS-1E GSIS act -13.
For CN(CCO)c1nc(NCc2ccccc2)c2cnn(C)c2n1 the results were PGC1a acetyl inh 0, Env fusion inh 26, EWS-Fli block -5, CFTR F508del cor 2, INS-1E GSIS act 41* and PAX8 inh HTS 0.
C[C@H]1CN([C@@H](C)CO)C(=O)c2c(c3ccccc3n2C)-c2ccccc2CO[C@H]1CN(C)S(=O)(=O)c1ccc([N+](=O)[O-])cc1 was read as PGC1a acetyl inh -3, EWS-Fli block 8, CFTR F508del cor -3, INS-1E GSIS act 9 and PAX8 inh HTS 91*.
Cc1c(Cl)cccc1NS(=O)(=O)c1ccc2c(c1)C1C=CCC1C(c1ccc(C(=O)O)cc1)N2 (stereo not given) was read as PGC1a acetyl inh 107*.
For C[C@@H]1CN([C@@H](C)CO)C(=O)Cc2cc(NC(=O)CCC(F)(F)F)ccc2O[C@H]1CN(C)S(=O)(=O)c1ccc(F)cc1 the results were PGC1a acetyl inh 6, Env fusion inh -33[16.7 µM], EWS-Fli block -2, CFTR F508del cor 2, INS-1E GSIS act 10 and PAX8 inh HTS 1.
COCC#Cc1ccc(CC[C@H]2O[C@H]3CC[C@@H](CO)O[C@H]3C[C@@H]2n2cc(C3CC3)nn2)cc1 was read as PGC1a acetyl inh -1, EWS-Fli block -3 and CFTR F508del cor -1.
N#C[C@@H]1[C@@H](c2ccc(-c3ccccc3F)cc2)[C@@H](CO)N1C(=O)Cc1ccccc1 was read as PGC1a acetyl inh -4, Env fusion inh -1[16.7 µM], EWS-Fli block -59, CFTR F508del cor -3, INS-1E GSIS act 5 and PAX8 inh HTS 5.
`Cc1cc(OCCOCCNCc2ccccc2)ccc1C(C)C` gave PGC1a acetyl inh -11, Env fusion inh 93*, EWS-Fli block 26, CFTR F508del cor 0, INS-1E GSIS act -28 and PAX8 inh HTS 18.
For O=C(NCC[C@@H]1CC[C@@H](NS(=O)(=O)c2cccc(F)c2)[C@@H](CO)O1)Nc1cc(F)ccc1F the results were PGC1a acetyl inh -15, Env fusion inh -6[16.7 µM], EWS-Fli block -4, CFTR F508del cor -5, INS-1E GSIS act -15 and PAX8 inh HTS 12.
For COc1cccc(-c2ccc([C@H]3[C@@H](CO)N(C(=O)Cc4ccccc4)[C@H]3C#N)cc2)c1 the results were PGC1a acetyl inh -14, Env fusion inh 23[16.7 µM], EWS-Fli block 4, CFTR F508del cor 0, INS-1E GSIS act -10 and PAX8 inh HTS 91*.
